This is a sample that favours compounds with a hit; in the whole collection about 3.5% have one here.
MITF inh – human MITF inhibition, primary screen; O75030; AlphaScreen MITF homodimerization, bead proximity signal; inhibition, % at 2.6 µM; actives 0.91% (n = 650,000); AID 1259374; in the data active = inhibition above about 50%
Target sequence (O75030 whole entry, looked up): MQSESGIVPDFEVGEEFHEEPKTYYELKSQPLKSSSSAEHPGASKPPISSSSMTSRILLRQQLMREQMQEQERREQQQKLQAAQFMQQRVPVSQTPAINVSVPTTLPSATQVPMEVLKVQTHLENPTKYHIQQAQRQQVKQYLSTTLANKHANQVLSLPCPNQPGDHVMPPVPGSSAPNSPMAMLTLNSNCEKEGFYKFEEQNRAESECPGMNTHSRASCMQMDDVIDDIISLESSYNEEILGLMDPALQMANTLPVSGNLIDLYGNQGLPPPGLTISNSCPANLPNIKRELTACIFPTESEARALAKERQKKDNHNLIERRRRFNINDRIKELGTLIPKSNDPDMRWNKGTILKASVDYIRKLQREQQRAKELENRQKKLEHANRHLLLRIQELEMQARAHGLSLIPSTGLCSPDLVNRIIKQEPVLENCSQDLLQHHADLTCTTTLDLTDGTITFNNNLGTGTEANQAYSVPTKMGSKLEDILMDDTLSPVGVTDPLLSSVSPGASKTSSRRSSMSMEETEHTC
FBW7 act – activators of human E3 ligase FBW7 | AlphaScreen FBW7–phospho-cyclin E peptide binding, activator screen | normalized activity (activation), % at 26.1 µM | actives 0.13% (n = 650,000); in the data active = normalized activity above about 1.9%;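 also: purified mutant Fbw7 with reduced substrate affinity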
TEAD-YAP block – TEAD-YAP interaction inhibition | HEK-TIYL cells, TEAD-Gal4/YAP UAS-luciferase luminescence | actives 1.4% (n = 640,000) | inhibition, % at 9.12 µM; in the data active = inhibition above about 32%
GPR151 ag – activators of human GPR151 | AID 1508602 | PathHunter beta-arrestin GPR151 cells, luminescence | actives 1% (n = 650,000) | activation, % at 11.2 µM; in the data active = activation above about 4.9%
Hits are given with their value.

`Cc1cc(=O)oc2cc(OCC(=O)OCC(=O)Nc3cccc([N+](=O)[O-])c3)ccc12` gave MITF inh inactive, FBW7 act inactive, TEAD-YAP block inactive and GPR151 ag inactive.
`COc1cccc2c1C(=O)c1c(O)c3c(c(O)c1C2=O)C[C@@](O)(C(=O)CO)C[C@@H]3O[C@H]1C[C@H](N)[C@H](O)[C@H](C)O1` gave MITF inh inactive, FBW7 act inactive, TEAD-YAP block 92 and GPR151 ag inactive.
`CCC(=O)NC(c1ccc(OC)cc1)c1ccc2cccnc2c1O` (stereo unspecified) gave MITF inh 63, FBW7 act inactive, TEAD-YAP block 32 and GPR151 ag inactive.
`Cc1cc(C)cc(OCC(O)CNC(C)C)c1` (stereo unspecified) gave MITF inh inactive, FBW7 act inactive, TEAD-YAP block inactive and GPR151 ag inactive.
Screening COc1cc(CN2CCNC(=O)C2CC(=O)NC(C)(C)CO)cc(OC)c1 (stereo unspecified) returned MITF inh inactive, FBW7 act inactive, TEAD-YAP block inactive and GPR151 ag inactive.
Screening CC1=NN(c2ccc(C(=O)O)cc2)C(=O)/C1=C\c1ccc([N+](=O)[O-])o1 returned MITF inh 71.4, FBW7 act inactive, TEAD-YAP block inactive and GPR151 ag inactive.
COc1cccc(CN2CCN(S(C)(=O)=O)CC2)c1 was read as MITF inh inactive, FBW7 act inactive, TEAD-YAP block inactive and GPR151 ag inactive.
`Cc1cc2c(cc(C(=O)NCCc3ccccc3)n2C)s1` gave MITF inh inactive, FBW7 act inactive, TEAD-YAP block 57.6 and GPR151 ag inactive.
`CC(=O)c1cccc(-c2cc(Nc3ccc(N4CCOCC4)cc3)nc(N)n2)c1` gave MITF inh inactive, FBW7 act inactive, TEAD-YAP block 46.5 and GPR151 ag inactive.
Cc1cccc(Nc2nc3nonc3nc2Nc2ccc(F)cc2)c1C was read as MITF inh inactive, FBW7 act inactive, TEAD-YAP block 35.0 and GPR151 ag inactive.
`COc1cccc(/C=N/NC(=O)COc2ccccc2)c1O` gave MITF inh inactive, FBW7 act inactive, TEAD-YAP block inactive and GPR151 ag inactive.
For Cc1ncn(-c2ccc(Nc3nccc(-c4cc(N5CCOCC5)cc(S(C)(=O)=O)c4)n3)cc2)n1 the results were MITF inh inactive, FBW7 act inactive, TEAD-YAP block 41.3 and GPR151 ag inactive.
`COc1ccc(C2=NNC(c3ccco3)=Nc3ccc(F)cc32)cc1` gave MITF inh inactive, FBW7 act inactive, TEAD-YAP block inactive and GPR151 ag inactive.
For COc1ccc(-n2nnc3c(SCC(=O)Nc4cccc(OC)c4)ncnc32)cc1 the results were MITF inh inactive, FBW7 act inactive, TEAD-YAP block inactive and GPR151 ag inactive.
Cn1c(Nc2nc(Nc3ccc(N4CCOCC4)cc3)c3ncn(-c4ccccc4)c3n2)nc2ccccc21 was read as MITF inh inactive, FBW7 act inactive, TEAD-YAP block 33 and GPR151 ag inactive.
CC1CN(C2CCN(Cc3cc(Br)ccc3O)CC2)CC(C)O1 (stereo unspecified) was read as MITF inh 70, FBW7 act inactive, TEAD-YAP block inactive and GPR151 ag inactive.
`COc1ccc(Cl)cc1N1CC(C(=O)Nc2nnc(C)s2)CC1=O` (stereo unspecified) gave MITF inh inactive, FBW7 act inactive, TEAD-YAP block inactive and GPR151 ag inactive.
`COC(=O)c1cnc(Nc2ccc(OC)c(Cl)c2)c2ccccc12` gave MITF inh inactive, FBW7 act 2.4, TEAD-YAP block inactive and GPR151 ag inactive.
`Cc1ccc(Nc2c3c(c(C#N)c4nc5ccccc5n24)CCC3)cc1C` gave MITF inh inactive, FBW7 act 2.2, TEAD-YAP block inactive and GPR151 ag inactive.
Cn1nc(CC(=O)NCC2COc3ccccc3O2)c2ccccc2c1=O (stereo unspecified) was read as MITF inh inactive, FBW7 act inactive, TEAD-YAP block 36.0 and GPR151 ag inactive.
Screening O=C(NCC1CCCO1)c1cc2nc(-c3ccccc3)cc(C(F)(F)F)n2n1 (stereo unspecified) returned MITF inh inactive, FBW7 act inactive, TEAD-YAP block inactive and GPR151 ag inactive.
For COc1cc(OC)cc(C(=O)N/N=C(\C)CC(=O)NCc2ccco2)c1 the results were MITF inh inactive, FBW7 act inactive, TEAD-YAP block 51 and GPR151 ag inactive.
Screening CCC(=O)N1CCc2cc(-c3nc(NC(C)=O)sc3C)ccc21 returned MITF inh inactive, FBW7 act inactive, TEAD-YAP block 80 and GPR151 ag inactive.
`COc1ccc2oc(=O)c(NC(=O)/C=C/c3cccc([N+](=O)[O-])c3)cc2c1` gave MITF inh inactive, FBW7 act inactive, TEAD-YAP block inactive and GPR151 ag inactive.
Screening O=C(OC(c1ccccc1)c1nccc2ccccc12)c1ccc(F)cc1 (stereo unspecified) returned MITF inh inactive, FBW7 act inactive, TEAD-YAP block 52 and GPR151 ag inactive.
`O=C(CCS(=O)(=O)c1ccc(Br)s1)NC1CCCc2ccccc21` (stereo unspecified) gave MITF inh inactive, FBW7 act inactive, TEAD-YAP block inactive and GPR151 ag inactive.
`CCCCOc1ccc(C(=O)Nc2sc3c(c2C(=O)OCC)CCC3)cc1` gave MITF inh inactive, FBW7 act inactive, TEAD-YAP block inactive and GPR151 ag inactive.
For COc1ccc(CCn2c(SCC(=O)N3CCN(c4ccccc4OC)CC3)nc3ccsc3c2=O)cc1OC the results were MITF inh inactive, FBW7 act inactive, TEAD-YAP block 50.6 and GPR151 ag inactive.
`Cc1ccc(Nc2ccc3nonc3c2[N+](=O)[O-])c(C)c1` gave MITF inh inactive, FBW7 act 2.5, TEAD-YAP block inactive and GPR151 ag inactive.
For Cc1ccc(-n2[nH]c(C)c(C=Nc3ccc(S(=O)(=O)NCc4ccccc4)cc3)c2=O)cc1C the results were MITF inh inactive, FBW7 act inactive, TEAD-YAP block inactive and GPR151 ag inactive.
CC(C)N1CCc2c(sc(NC(=O)c3cc4ccccc4oc3=O)c2C(N)=O)C1 was read as MITF inh inactive, FBW7 act inactive, TEAD-YAP block 61.8 and GPR151 ag inactive.
`Nc1ccc(Oc2ccc3c(c2)C(=O)N(Cc2cccnc2)C3=O)cc1` gave MITF inh inactive, FBW7 act inactive, TEAD-YAP block 35 and GPR151 ag inactive.
Screening CCOC(=O)C1=CN(Cc2ccc(OC)cc2)C=C(C(=O)OCC)C1c1ccccc1OCc1ccccc1 returned MITF inh inactive, FBW7 act 2.2, TEAD-YAP block inactive and GPR151 ag inactive.
COc1cc(-c2cnc3c(Nc4ccc5[nH]ccc5c4)nccn23)cc(OC)c1OC was read as MITF inh inactive, FBW7 act inactive, TEAD-YAP block inactive and GPR151 ag inactive.
`Cc1ccc(CNc2cc(C)nc(-n3nc(C)cc3C)n2)cc1` gave MITF inh inactive, FBW7 act inactive, TEAD-YAP block 66.6 and GPR151 ag inactive.
For CCC(=O)NC(c1ccc2c(c1)OCO2)c1cc([N+](=O)[O-])c2cccnc2c1O (stereo unspecified) the results were MITF inh 63, FBW7 act inactive, TEAD-YAP block inactive and GPR151 ag inactive.

Compound activity as filed in PubChem.
